Bioassay records: PubChem, National Center for Advancing Translational Sciences (NCATS)
Rows were chosen to be rich in hits. Some 15% of all compounds tested hit in one or more screens of this group.
Pf growth 96h: inhibits malaria parasite growth, 96 h; P. falciparum luciferase reporter growth, 96 h; Potency, µM (top dose mostly 28.7 µM), inactives show at the highest dose activity change, negative = inhibition, hits mostly inhibitors; hit rate 6.9% among 320,000; note: potency is the fitted concentration of half-maximal effect; % is set by controls: 0 for no effect and ±100 for the full control effect
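Two parasite generations (96 h, 37 C, 5% CO2) of compound exposure in infected erythrocytes (0.05% parasitemia, 2% hematocrit). Luciferase-reporter P. falciparum; decreased luminescence indicates inhibited growth, aimed at apicoplast-acting delayed death.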
Sm TGR inh: inhibitors of Schistosoma mansoni thioredoxin glutathione reductase; Q962Y6; purified TGR, DTNB reduction, TNB absorbance 405 nm; Potency, µM (doses to about 114 µM), inactives show at the highest dose activity change, negative = inhibition, most hits filed as inhibitors; hit rate 3% among 360,000; AID 485364; note: potency is the fitted concentration of half-maximal effect; % is set by controls: 0 for no effect and ±100 for the full control effect; nearly all actives have a fitted effect of over 60% in size
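TGR 20 nM + NADPH 100 uM (dispensed conc.), cpd preinc 15 min RT; start with NADPH (500 uM addition) then DTNB (15 mM addition). Kinetic TNB absorbance, 405 nm filter. Four-parameter Hill fit across titration.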
Pf growth 48h: P. falciparum growth inhibition at 48 hours (one generation). P. falciparum luciferase growth in erythrocytes, 48 h. Potency, µM (top dose mostly 28.7 µM), without a hit: at the top dose activity change, negative = inhibition, hits mostly inhibitors. hit rate 5.9% among 310,000; note: potency is the fitted concentration of half-maximal effect; % is set by controls: 0 for no effect and ±100 for the full control effect
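Firefly luciferase activity from engineered P. falciparum reports growth; inhibitors lower the luminescent signal. Cultures contained 2% hematocrit erythrocytes at 0.1% final parasitemia.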
HCMV antiviral: inhibitors of human cytomegalovirus; activity change, negative = inhibition, % at 57.5 µM; AID 1259415; HFF cells, HCMV-luciferase reporter, 72 h; hits give low values; hit rate 4.5% among 410,000; in the data active = activity change below about -60%; inconclusive = no clear call, values can overlap the other calls; inactive = above about -39%; note: % is set by controls: 0 for no effect and ±100 for the full control effect
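Two compound doses tested in HFFs infected with HCMV-luciferase, MOI 1 PFU/cell, 72 h at 37C. Lysate luminescence read with OneGlo; data normalized against buffer-only and 10uM Salinomycin inhibitor controls.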
HCV inh: HCV inhibition. Huh7.5.1 HCVcc-Cre infection, luciferase reporter, 44 h. Potency, µM (top dose mostly 41.8 µM), for the others: at the top dose activity change, negative = inhibition, usual class: inhibitors. hit rate 3.4% among 340,000; note: potency is the fitted concentration of half-maximal effect; % is set by controls: 0 for no effect and ±100 for the full control effect
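Infectious HCVcc-Cre (~0.5 moi) was added to cells just after compound, with cells seeded 4 h earlier at 1,000 per well. Luciferase activity after 44 h culture reported infection; substrate was incubated 15 min at room temperature before reading.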
SARS PLpro yeast: inhibitors of SARS-CoV papain-like protease in yeast. S. cerevisiae expressing SARS-CoV PLpro, growth rescue. Potency, µM (titrated, usually from 32.9 µM), for inactives: at the highest dose activity, positive = growth rescue, actives largely listed as activators. hit rate 0.19% among 330,000. AID 485353; calls by dose curve; note: potency is the fitted concentration of half-maximal effect; 0% is about no effect; nearly all actives have a fitted effect of over 55% in size
An asterisk follows results filed as active; ? = inconclusive; / = no result given; [ ] = dose if it differs, or a comment. Unless noted, calls come from the whole dose curve; as a rule, active = well fitted curve in the direction sought with a large enough effect; inconclusive = small, poorly fitted or top-dose-only effect, or another doubt; inactive = no such curve, though single readings can be large; an effect the other way counts as inactive or inconclusive.

SMILES	Pf growth 96h	Sm TGR inh	Pf growth 48h	HCMV antiviral	HCV inh	SARS PLpro yeast
CCc1cccc(NC(=O)c2snc3c(=O)[nH]cnc23)c1	-16.5%	-33.4%	4.4%	1.9	-6.5%	-4.5%
O=C(COc1ccc(Br)cc1)Nc1ccc([N+](=O)[O-])cn1	4.15µM*	-26.6%	36.8%	-31.1	2.2%	-4.0%
CCC1=C(OC(=O)N(CC)CC)N2C(=O)OC(=NCC3CC3)[C@]2(C)[C@H]2C1=CC[C@H]1C(=O)N(CC)C(=O)[C@H]12	?	-17.9%	10.4µM*	10.0	16.0%[8.37 µM]	-1.6%
Cc1cc(C)c2c(N=NN3CCOCC3)[nH]nc2n1	4.65µM*	-6.8%	7.5%	28.8	-3.5%	-71.5%
COc1ccc(Cl)cc1NC(=O)c1c(NCc2cccnc2)sc2c1CCCC2	/	20µM*	/	2.1	/	/
CC1=CC[C@@]23CCCN2C(=O)CCC[C@H]3C1	/	/	/	-7.0	-17.0%	7.2%
Cc1ccccc1C(=O)Nc1c(C)nc(Nc2ccccc2)nc1Nc1ccccc1	/	-1.5%	/	-36.5	/	/
Clc1cccc(CN2CCSCC2)c1	24.0%	1.1%	?	-7.5	21.5%	7.7%
Cc1cc(OCCCSc2nc(-c3ccc(C(C)(C)C)cc3)nc3cc(=O)[nH]n23)ccc1Cl	/	-19.2%	/	-63.6*	/	/
NC(=S)N/N=C/c1ccc(C(F)(F)F)cc1	37.4%	2.3%	1.2%	-88.3*	-7.3%	?
COc1cccc(C(=O)Nc2cccc(-c3nc4ncccn4c3C)c2)c1	/	-0.1%	/	74.1	/	/
COCCCN1Cc2cccc(C(=O)O)c2C1=O	8.28µM*	-0.7%	/	-5.4	6.0%	6.0%
Nc1ccccc1NC(=O)OCc1ccccc1	/	/	/	-15.1	/	/
COc1ccccc1CNS(=O)(=O)c1ccc(-n2cccn2)cc1	?	-15.8%	-20.2%	-11.7	-16.4%	13.2%
CCN(CC)C(=O)C1CCCN(c2ccc([N+](=O)[O-])cc2/C=N/NC(=O)c2cccc([N+](=O)[O-])c2)C1 (stereo not drawn)	10.4µM*	2.5%	?	3.2	?	5.5%
CS(=O)(=O)c1ccc(N)c(SSc2cc(S(C)(=O)=O)ccc2N)c1	?	-4.3%	?	-82.4*	-11.7%	2.0%
CCOC(=O)NC1(NC(C)C)Oc2ccccc2O1	-7.7%	44.7µM*	/	14.4	-16.2%	3.6%
CCOC(=O)c1c(-c2ccccc2)csc1NC(=O)C(C)NCCCN1CCOCC1 (stereo not drawn)	?	-14.7%	?	-35.2	10µM*	-2.1%
Cc1cccc(C(=O)Oc2ccc(/C=N/NC(=O)c3ccncc3)cc2)c1	11.7µM*	8.5%	11.7µM*	44.8	-11.1%	-2.2%
O=C(Nc1ccc2oc(-c3ccccc3F)nc2c1)c1cncc(Br)c1	/	-10.7%	8.28µM*	-12.0	?	0.2%
CCC(Sc1nc2ccccc2c2nc(CCn3c(C)nc4ccccc43)nn12)C(=O)Nc1ccc(F)cc1 (stereo not drawn)	/	-1.4%	/	-8.6	/	/
C[C@@H]1CC=C[C@H]2[C@H]1C(=O)N(Cc1ccccc1)[C@H]2c1ccoc1	-21.4%	20µM*	14.7%	-29.6	-13.7%	-1.9%
O=c1c(N2CCc3ccccc3C2)csc2ccc(Cl)cc12	/	-7.3%	/	0.1	/	/
COc1ccc(C2CC(=O)CCN2S(=O)(=O)c2ccc(F)cc2)cc1 (stereo not drawn)	/	/	/	-9.6	/	/
CCN(CC)c1nc2c(S(=O)(=O)c3cccc(Cl)c3)nnn2c2ccsc12	/	2.3%	/	-61.1*	/	/
SMILES	Pf growth 96h	Sm TGR inh	Pf growth 48h	HCMV antiviral	HCV inh	SARS PLpro yeast
CCOC(=O)c1ccc(NS(=O)(=O)c2ccc(Br)s2)cc1	/	-0.9%	/	8.9	/	/
O=C(CCCCCNC(=O)N1CCn2c1nc1ccccc12)NCc1ccc(F)cc1	?	0.9%	?	0.0	1.2%	3.1%
COc1ccc(C2c3ccc(O)cc3Oc3ncn(CCCO)c(=N)c32)cc1 (stereo not drawn)	?	-13.6%	?	0.0	-13.3%	0.1%
COc1ccc(Cl)c(Cn2c(NCCN)nc3c2c(=O)n(C)c(=O)n3C)c1	/	1.0%	/	-4.7	/	/
CCOC(=O)c1c(-c2ccc(-c3ccccc3)cc2)csc1NC(=O)CNCCN(C)C	?	-27.6%	/	-100.3*	5.62µM*	-4.6%
COc1cc(-c2cc(C(=O)Nc3c(Cl)cc(Cl)cc3Cl)c3ccccc3n2)cc(OC)c1OC	?	-7.0%	13.1µM*	10.5	10µM*	12.0%
O=S(=O)(Nc1ccc2nc(-c3cccc(Cl)c3)nn2c1)c1ccco1	/	/	/	27.9	/	/
COc1cc(C2C(C#N)=C(N)N(c3ccc(F)cc3)C3=C2S(=O)(=O)CC3)ccc1O (stereo not drawn)	53.3%	44.7µM*	-16.8%	-10.3	3.4%	-2.6%
Cc1ccc(N=C2NC(=O)/C(=C\c3ccc(C)s3)S2)cc1	1.65µM*	0.9%	?	-37.7	8.1%	-0.2%
CCn1c2c(c(=O)n3ncc(C(=O)N4CCN(c5ccc(Cl)cc5)CC4)c13)CN(Cc1ccc(OC)cc1)CC2	/	-1.1%	/	?	/	/
CC1CN(C(=O)CCC(=O)NCc2ccccc2Cl)c2ccccc2S1 (stereo not drawn)	8.28µM*	-21.6%	-9.2%	5.7	-18.1%	-1.5%
O=C(Nc1ccncc1)c1ccc(Br)cc1	-10.3%	0.0%	?	-35.0	-23.6%	-6.7%
Nc1[nH]ncc1-c1ccc(F)cc1	31.8%	4.0%	3.9%	?	13.9%	-5.6%
OC1CCN(Cc2cn(Cc3ccccc3)nc2-c2cc3ccccc3o2)CC1	-23.9%	3.6%	13.1µM*	-16.1	?	0.3%
c1ccc(-c2csc(Nc3ccc4c(c3)OCO4)n2)cc1	/	/	/	157.1	/	/
CCOc1ccc(CCNC(=O)CCC(=O)N2CCOc3ccccc32)cc1OCC	2.4%	-24.5%	1.5%	14.8	?	6.1%
O=S(=O)(c1cccc2nsnc12)N1CCCCC1	8.28µM*	-4.4%	10.5%	11.5	?	4.3%
O=c1c2cc(N3CCOCC3)ccc2[nH]c(=S)n1Cc1cccc(Cl)c1	?	10.9%	9.2%	-14.5	?	5.4%
CC(=O)Nc1ccc(OCC(=O)N2CCC(Cc3ccccc3)CC2)cc1	-27.0%	0.0%	-24.5%	5.0	-29.0%	-2.1%
